High-throughput results: PubChem BioAssay, National Center for Advancing Translational Sciences (NCATS)
USP2a block = qHTS Assay for Inhibitors of Ubiquitin-specific Protease USP2a Using CHOP2 as the Reporter | Ubiquitin carboxyl-terminal hydrolase 2 (Homo sapiens), O75604 | USP2 core, Ub-CHOP2 coupled fluorogenic reporter, 485/531 | Potency, µM (titrated, usually from 38.3 µM), for the others: top-dose activity change, negative = inhibition, most hits filed as inhibitors | actives 0.01% (n = 330,000) | AID 463254, 2010;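 further: plate controls were DMSO wells for no effect and full inhibition by NEM control for full effect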
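Cell-free coupled assay: 10nM USP2 core preincubated 30min RT with compound in Tris-HCl pH 8.0/CaCl2/CHAPS buffer, then 25nM Ub-CHOP2 and 25nM reporter substrate; fluorescence (Ex 485/Em 531) read after 60min RT, normalized to NEM inhibition, concentration-response curves fitted.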
Integrin act MD = qHTS for Activators of Integrin-Mediated Alleviation for Muscular Dystrophy; Potency, µM (doses to about 38.3 µM), without a hit: at the highest dose activation, most hits filed as activators; alpha7betagal myoblasts, beta-gal FDG fluorescence, 48 h; actives 0.064% (n = 350,000);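 further: 100% = response of the positive control SU9516; nearly all actives have a fitted effect of over 60% in size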
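Alpha7betagal+/- myoblasts (passage 13) were plated 16-24 hr, then exposed to compounds (1:260 dilution of DMSO stock) for 48 hours at 37C. After MPER lysis, β-galactosidase reporter activity was read as FDG fluorescence (ex 480/em 540) after 30 minutes.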
Mm-Cpn inhibitor = Inhibitors of TCP-1 ring complex (TRiC) of Methanococcus maripaludis (MmCpn): qHTS | Chaperonin Mm-Cpn (Methanococcus maripaludis) | actives 0.031% (n = 330,000) | Potency, µM (series often up to 76.9 µM), inactives show at the top dose activity, negative = inhibition, actives largely listed as inhibitors | purified Mm-Cpn ATPase, ADP Transcreener TR-FRET; further: on the % scale 0 is the no-effect control and ±100 the full control effect; nearly all actives have a fitted effect of over 80% in size
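TR-FRET (320 nm excitation; 590 and 665 nm emission) reports ADP made from 10 uM ATP by 25 nM enzyme; compounds were preincubated 10 min, reaction run 30 min, both at 37°C.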
Eya2 phos inh = qHTS Assay for Inhibitors of the Phosphatase Activity of Eya2; recombinant Eya2, OMFP fluorescence dephosphorylation (OMFP is methylfluorescein phosphate); Potency, µM (titrated, usually from 76.9 µM), for the others: at the top dose activity, negative = inhibition, actives largely listed as inhibitors; Protein phosphatase EYA2 (Homo sapiens), O00167; actives 0.006% (n = 330,000); AID 488837, 2010; further: on the % scale 0 is the no-effect control and ±100 the full control effect
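Eya2 protein (added as 0.2 uM solution) was preincubated with compound for 10 min at ambient temperature in 50 mM HEPES pH 7.5, 50 mM NaCl, 5 uM MgCl2, 0.05% BSA, 1 mM DTT. OMFP (added at 50 uM) then reacted 10 min; fluorescence read at 485/525 nm.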
ClpP mod = qHTS Assay for Activators of ClpP; ATP-dependent Clp protease proteolytic subunit (Bacillus subtilis (strain 168)), P80244; purified B. subtilis ClpP, FRET peptide cleavage, 20 min; Potency, µM (top dose mostly 57.5 µM), inactives show at the highest dose activity change, negative = active; actives 1.9% (n = 340,000); active means well fitted falling curve with a large enough effect; inconclusive means small, poorly fitted or top-dose-only effect; inactive means no such curve, though single readings can be large or run the other way; further: the source files actives as falling curves though it sought activators and does not explain the sign; nearly all actives have a fitted effect of over 65% in size
Target sequence (P80244 whole entry, looked up): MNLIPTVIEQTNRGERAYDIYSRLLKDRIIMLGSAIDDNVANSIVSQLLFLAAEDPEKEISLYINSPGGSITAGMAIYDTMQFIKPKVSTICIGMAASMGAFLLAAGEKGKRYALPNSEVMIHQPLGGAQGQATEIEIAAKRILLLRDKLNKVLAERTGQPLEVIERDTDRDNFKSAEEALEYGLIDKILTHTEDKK
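Purified B. subtilis ClpP, 10 microg/mL final in Tris/HCl pH8 with KCl, BSA, glycerol and Tween-20, cleaved an Abz/nitrotyrosine-quenched decapeptide. Fluorescence (ex 320, em 430) was read at 0 and 20 min at room temperature. Delta was normalized to 5.8 microM ADEP and DMSO/no-enzyme controls.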
p53 reactivation = qHTS assay for re-activators of p53 using a Luc reporter; H1299 p53-A138V BP100-luciferase reporter, luminescence, 24 h; Potency, µM (series often up to 92.2 µM), for the others: top-dose activity change, positive = activation, usual class: activators; actives 0.063% (n = 320,000); further: % of control where 0% means no effect; nearly all actives have a fitted effect of over 45% in size
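H1299 (p53-null), stable ts p53-A138V + BP100-Luc; 1000 cells/well, Opti-MEM/10% FBS; cpd 4 pt, 1:5; 24 h, 37 deg C, 5% CO2; detection reagent 10 min RT; luminescence.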
* marks the source's active call; other numbers are inactive results; ? = inconclusive; / = no result given; [ ] = dose if it differs, or a comment. This excerpt belongs to a sample that is enriched for hits. Unless noted, the call rests on the fitted dose curve; in most records, active means well fitted curve in the direction sought with a large enough effect; inconclusive means small, poorly fitted or top-dose-only effect, or another doubt; inactive means no such curve, though single readings can be large; an effect the other way counts as inactive or inconclusive. Potency means the concentration at half of the fitted maximal effect.

SMILES	USP2a block	Integrin act MD	Mm-Cpn inhibitor	Eya2 phos inh	ClpP mod	p53 reactivation
COc1ccccc1C(=O)NC(=O)Nc1ccc(-c2cc(C(F)(F)F)nn2-c2ccccc2)cc1	/	/	/	/	-0.3%	/
O=C(NCc1cccc(Br)c1)c1cnn(-c2ccc(F)cc2)c1-n1cccc1	/	/	/	/	-1.0%	/
CC(=O)Nc1ccc(S(=O)(=O)c2c(N)n(CCN3CCOCC3)c3nc4ccccc4nc23)cc1	1.6%	12.2%	-2.2%	5.9%	31.6µM*	-1.6%
O=c1c2ccccc2nc2n1CCN2	-1.1%	5.0%	0.7%	18.7%	15.8µM*	11.5%
COc1ccc2c(c1)c1nnc(SC)nc1n2Cc1ccccc1	/	/	/	/	1.6%	/
Brc1ccc(-c2cn3c(n2)CCc2ccc4cccnc4c2-3)cc1	-12.6%	-3.2%	?	15.0%	28.2µM*	-1.9%
CCOc1ccccc1CNC(=O)c1cnc2sc(N(CC)CC)nn2c1=O	/	/	/	/	8.91µM*	/
CCOC(=O)CCC(NC(=O)c1cncc(O)c1)C(=O)OCC (centres undefined)	-0.5%	10.7%	-2.7%	10.0%	28.2µM*	3.3%
COCCn1c(N)c(S(=O)(=O)c2cccs2)c2nc3ccccc3nc21	-1.6%	-24.6%	-13.6%	16.2%	32.1%	-7.4%
Cc1cc(C(=O)CSc2nc(N)cc(=O)[nH]2)c(C)n1-c1ccc(OC(F)F)cc1	3.5%	-51.9%	0.0%	-3.9%	31.6µM*	-2.9%
CCOC(=O)c1cc2c(n(-c3ccccc3)c1=O)CC(C)(C)CC2=O	1.1%	-9.7%[7.66 µM]	0.8%	-4.0%	12.6µM*	3.1%
COCCCNC(=O)C1CCN(c2cc(C)nc3c(-c4ccc(OC)c(OC)c4)c(C)nn23)CC1	/	/	/	/	0.8%	/
CCN(CC)CCOc1cc2c(nn1)Oc1ccccc1N2C	1.1%	2.9%	-3.5%	13.1%	12.6µM*	5.6%
Cc1ccc(-c2nc3ccccn3c2C=O)cc1	-3.9%	-44.7%	2.9%	9.2%	-7.3%	7.3%
CCOC(=O)CSc1nc2cc(C)ccc2cc1C#N	-0.5%	36.6%	1.5%	2.9%	-20.3%	16.3%
CCN(CC)CCCNC(=O)c1cn(CC(C)C)c(=O)c2c1c1ccccc1n2C	3.4%	-21.5%	-1.1%	0.9%	15.8µM*	-6.4%
CN(C)c1ccc(C=O)cc1[N+](=O)[O-]	/	/	/	/	1.0%	/
CCN(CC)c1ccc(C(=O)OCC(=O)N2CCCC2)cc1	1.5%	5.1%	-1.0%	?	/	4.2%
CCC(CC)n1c(C)cc(=O)n1C(CC)CC	/	5.6%	/	/	-5.3%	/
CCN(CC)c1ccc2c(O)cc(=O)oc2c1	-1.2%	17.6%	-14.1%	-9.2%	/	7.5%
CCc1ccc(CNC(=O)c2cnc3sc(N(CC)CC)nn3c2=O)cc1	/	/	/	/	12.6µM*	/
C[C@H]1c2cccc(O)c2C(O)=C2C(=O)[C@]3(O)C(O)=C(C(N)=O)C(=O)[C@@H](N(C)C)C3[C@@H](O)C21 (some centres undefined)	2.2%	/	0.7%	-19.6%	1.4%	-2.9%
COc1ccccc1NC(=O)c1ccc2c(c1)C(=O)N(Cc1ccco1)C2=O	5.0%	6.2%	-1.4%	-10.8%	1.2%	-1.5%
Cc1ccc(CNC(=O)C2CCCN(c3nc4ccccc4n4cccc34)C2)cc1 (centres undefined)	/	/	/	/	22.4µM*	/
COc1cc2c(cc1NC(=O)c1cc(-c3cccnc3)nc3ccc(C)cc13)oc1ccccc12	0.3%	-40.8%	1.4%	1.3%	20µM*	-1.2%
C=CC(=O)Nc1ccc(Br)cc1	0.2%	-51.3%	0.9%	23.1%	15.8µM*	2.9%
COc1cc2[nH]c(=O)n(CCC(=O)N3CCC(N4CCCCC4)CC3)c(=O)c2cc1OC	1.2%	-0.1%	-0.4%	17.8%	31.6µM*	-11.7%
CCn1nc(NC(=O)c2ccccn2)c2cc3cccc(C)c3nc21	5.5%	3.9%	-0.4%	-0.9%	31.6µM*	24.4%
COc1cc2[nH]c(=O)n(CCCCCC(=O)NCCCN3CCOCC3)c(=O)c2cc1OC	1.0%	-17.7%	-4.3%	-14.2%	22.4µM*	-3.5%
